Values joined by “and” are separate entries in the source; they are usually repeats but may differ in a detail not shown here. Identical values can stand only once. Results filed as inconclusive are left out. A call without a number means that no potency is given here. Some structures have more than one record in an assay (separate samples or runs), and their calls can disagree. Active and inactive are the calls of the source. Unless noted, calls follow the shape of the dose curve; as a rule, active = well fitted curve in the direction sought with a large enough effect; inconclusive = small, poorly fitted or top-dose-only effect, or another doubt; inactive = no such curve, though single readings can be large; an effect the other way counts as inactive or inconclusive.
Experiments:
[1] = molecular target: Cytochrome P450 2D6 (Homo sapiens) (UniProt P10635); experiment: Cytochrome P450 family 2 subfamily D member 6 (CYP2D6) small molecule antagonists: luciferase biochemical (cell-free) qHTS assay (AID 1645840; active = well fitted curve in the direction sought with a large enough effect in the repeat runs; an effect the other way counts as inactive or inconclusive; also: nearly all actives have a fitted effect of over 55% in size; also: potency is read from the fitted curve at half-maximal effect)
Chain of Cytochrome P450 2D6 (Homo sapiens) (P10635 whole entry, looked up): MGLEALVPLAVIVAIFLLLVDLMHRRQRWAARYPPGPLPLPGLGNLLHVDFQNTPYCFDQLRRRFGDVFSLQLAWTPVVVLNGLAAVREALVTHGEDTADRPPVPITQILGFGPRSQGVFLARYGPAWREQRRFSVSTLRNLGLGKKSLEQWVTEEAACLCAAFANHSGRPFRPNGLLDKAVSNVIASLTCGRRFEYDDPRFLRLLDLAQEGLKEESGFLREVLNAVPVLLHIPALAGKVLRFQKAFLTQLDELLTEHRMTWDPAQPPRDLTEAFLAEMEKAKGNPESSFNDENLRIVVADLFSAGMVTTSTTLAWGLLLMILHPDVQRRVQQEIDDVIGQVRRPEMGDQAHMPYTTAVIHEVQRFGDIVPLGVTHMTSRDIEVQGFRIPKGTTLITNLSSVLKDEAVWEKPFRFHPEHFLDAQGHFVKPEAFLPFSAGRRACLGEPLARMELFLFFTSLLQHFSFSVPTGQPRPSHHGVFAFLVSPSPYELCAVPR
In short: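 P450-Glo CYP2D6 system: proluciferin substrate converted by enzyme to luciferin, read by luminescence proportional to activity. Enzyme-substrate mix with compound 10 min at room temperature, then NADPH regeneration 1 h before detection reagent.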

[2] = molecular target: Cytochrome P450 2C9 (Homo sapiens) (UniProt P11712); experiment: Cytochrome P450 family 2 subfamily C member 9 (CYP2C9) small molecule antagonists: luciferase biochemical (cell-free) qHTS assay (AID 1645842; active = well fitted curve in the direction sought with a large enough effect in the repeat runs; an effect the other way counts as inactive or inconclusive; also: nearly all actives have a fitted effect of over 55% in size; also: potency is read from the fitted curve at half-maximal effect)
Chain of Cytochrome P450 2C9 (Homo sapiens) (P11712 whole entry, looked up): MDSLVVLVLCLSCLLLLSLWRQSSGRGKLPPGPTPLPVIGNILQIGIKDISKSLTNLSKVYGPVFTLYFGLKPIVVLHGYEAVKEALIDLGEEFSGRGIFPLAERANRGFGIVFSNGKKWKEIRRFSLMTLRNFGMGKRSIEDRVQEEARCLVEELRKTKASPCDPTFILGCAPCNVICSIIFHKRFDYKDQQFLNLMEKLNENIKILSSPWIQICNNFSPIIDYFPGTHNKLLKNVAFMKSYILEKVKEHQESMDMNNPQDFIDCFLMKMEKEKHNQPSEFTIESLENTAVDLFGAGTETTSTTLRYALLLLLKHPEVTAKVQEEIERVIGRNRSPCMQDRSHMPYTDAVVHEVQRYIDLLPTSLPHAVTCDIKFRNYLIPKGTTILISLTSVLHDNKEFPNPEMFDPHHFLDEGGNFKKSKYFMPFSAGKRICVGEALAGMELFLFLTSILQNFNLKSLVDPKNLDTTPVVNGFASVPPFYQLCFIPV
In short: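 P450-Glo CYP2C9 system: proluciferin substrate with enzyme in mix containing 0.4% BSA, 10 min at room temperature, then NADPH regeneration solution added and incubated 1 h at 37C. Detection reagent stopped reaction; luminescence read after 20 min as RLU.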

Papain (Carica papaya) = Papain (Carica papaya) (UniProt P00784); experiment: Primary qHTS assay for inhibitors of the protease papain (AID 1645873);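 also: papain turnover of Z-FR-AMC read as the AMC fluorescence gain over 10 min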; also: potency is read from the fitted curve at half-maximal effect
Chain of Papain (Carica papaya) (P00784 whole entry, looked up, the tested form may be a part): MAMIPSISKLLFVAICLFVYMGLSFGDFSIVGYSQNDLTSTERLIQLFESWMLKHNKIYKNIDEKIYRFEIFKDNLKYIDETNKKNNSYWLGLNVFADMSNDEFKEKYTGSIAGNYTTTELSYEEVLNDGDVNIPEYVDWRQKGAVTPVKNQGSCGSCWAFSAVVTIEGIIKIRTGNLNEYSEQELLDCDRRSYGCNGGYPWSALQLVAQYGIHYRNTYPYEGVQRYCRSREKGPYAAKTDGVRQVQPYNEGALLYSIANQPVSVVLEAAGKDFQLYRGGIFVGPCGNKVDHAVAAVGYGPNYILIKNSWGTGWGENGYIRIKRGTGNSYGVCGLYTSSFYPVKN

[3] = Primary qHTS for inhibitors of nuclear receptor binding SET domain protein 2 (NSD2) in an isogenic RCH-ACV NSD2 p.E1099K mutant (9B) (AID 1645876); also: nearly all actives have a fitted effect of over 70% in size; also: potency is read from the fitted curve at half-maximal effect
[4] = Primary qHTS for inhibitors of nuclear receptor binding SET domain protein 2 (NSD2) in an RCH-ACV wild type WT cells (2C) (AID 1645877); also: nearly all actives have a fitted effect of over 70% in size; also: potency is read from the fitted curve at half-maximal effect
[5] = molecular target: N-terminal Xaa-Pro-Lys N-methyltransferase 1 (Homo sapiens) (UniProt Q9BV86); experiment: Confirmatory qHTS for Inhibitors of N-terminal methyltransferase 1 (NTMT1): MTaseGlo Assay (AID 1645874);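 also: luminescence from SAH made as NTMT1 methylates SPKRIA peptide using SAM; series mostly up to about 100 µM; nearly all actives have a fitted effect of over 65% in size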
Chain of N-terminal Xaa-Pro-Lys N-methyltransferase 1 (Homo sapiens) (Q9BV86 whole entry, looked up): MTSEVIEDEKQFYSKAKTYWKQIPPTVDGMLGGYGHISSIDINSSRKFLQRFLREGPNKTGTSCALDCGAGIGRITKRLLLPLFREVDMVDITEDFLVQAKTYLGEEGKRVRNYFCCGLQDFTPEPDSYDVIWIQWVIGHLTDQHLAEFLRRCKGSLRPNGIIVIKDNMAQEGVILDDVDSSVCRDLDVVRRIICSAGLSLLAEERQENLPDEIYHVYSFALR
In short: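 Enzyme mix (125 nM NTMT1, 100 uM SAM) + compound, 15 min RT; + 1 uM SPKRIA, 30 min RT, dark; MTase-Glo reagent 30 min, detection solution 30 min; luminescence. % inhibition vs no-enzyme/DMSO controls, 4-parameter Hill fit.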

Cc1cc(C(C)(C)C)c(O)c(C)c1CC1=NCCN1
Potency [1]: 1.95 µM (active) | Potency [2]: inactive | Potency (Papain (Carica papaya)): inactive | Potency [3]: inactive | Potency [4]: inactive

Cc1ccc(-c2cc(C(F)(F)F)nn2-c2ccc(S(N)(=O)=O)cc2)cc1
Potency [1]: 13.8 µM (active) | Potency [2]: 12.3 µM (active) | Potency (Papain (Carica papaya)): inactive

COc1ccc(C2CNC(=O)C2)cc1OC1CCCC1 (stereo not drawn)
Potency [1]: inactive | Potency [2]: inactive | Potency (Papain (Carica papaya)): inactive | Potency [3]: inactive | Potency [4]: inactive

N[C@@H](Cc1c[nH]c2ccc(O)cc12)C(=O)O
Potency [1]: 19.5 µM (active) | Potency [2]: 15.5 µM (active) | Potency (Papain (Carica papaya)): inactive | Potency [3]: inactive | Potency [4]: inactive

Nc1nc2c(ncn2COC(CO)CO)c(=O)[nH]1
Potency [1]: inactive | Potency [2]: inactive | Potency (Papain (Carica papaya)): inactive | Potency [3]: inactive | Potency [4]: inactive

Cc1cn([C@H]2C=C[C@@H](CO)O2)c(=O)[nH]c1=O
Potency [1]: inactive | Potency [2]: inactive | Potency (Papain (Carica papaya)): inactive | Potency [3]: inactive | Potency [4]: inactive

Cn1c(=O)c2c(ncn2C)n(C)c1=O
Potency [1]: inactive | Potency [2]: inactive | Potency (Papain (Carica papaya)): inactive | Potency [3]: inactive | Potency [4]: inactive

COc1ccc2[nH]cc(CCNC(C)=O)c2c1
Potency [1]: inactive | Potency [2]: inactive | Potency (Papain (Carica papaya)): inactive | Potency [3]: inactive | Potency [4]: inactive

Cc1cc(C(C)(C)C)cc(C)c1CC1=NCCN1
Potency [1]: 4.36 µM (active) | Potency [2]: inactive | Potency (Papain (Carica papaya)): inactive | Potency [3]: inactive and 20.9 µM (active) | Potency [4]: inactive and 18.6 µM (active)

NS(=O)(=O)c1cc2c(cc1Cl)NCNS2(=O)=O
Potency [1]: inactive | Potency [2]: inactive | Potency (Papain (Carica papaya)): inactive | Potency [3]: inactive | Potency [4]: inactive

COc1ccc(CCN(C)CCCC(C#N)(c2ccc(OC)c(OC)c2)C(C)C)cc1OC (stereo not drawn)
Potency [1]: inactive

COc1cc2c(c(OC)c1OC)-c1ccc(OC)c(=O)cc1[C@@H](NC(C)=O)CC2
Potency [1]: inactive | Potency [2]: inactive | Potency (Papain (Carica papaya)): inactive | Potency [3]: 33.5 nM (active) and 33.2 nM (active) | Potency [4]: 15 nM (active) and 26.3 nM (active)

Cn1ccc2cc3c(cc21)CCN3C(=O)Nc1cccnc1
Potency [1]: inactive | Potency [2]: inactive | Potency (Papain (Carica papaya)): inactive | Potency [3]: inactive | Potency [4]: inactive

CC(C)NCC(O)COc1ccc(CCOCC2CC2)cc1 (stereo not drawn)
Potency [1]: inactive | Potency [2]: inactive | Potency (Papain (Carica papaya)): inactive | Potency [3]: inactive | Potency [4]: inactive

Clc1ccc(C(c2ccccc2Cl)C(Cl)Cl)cc1 (stereo not drawn)
Potency [1]: inactive | Potency [2]: 12.3 µM (active) | Potency (Papain (Carica papaya)): inactive | Potency [3]: inactive | Potency [4]: inactive

COc1nc(C)nc(Cl)c1NC1=NCCN1
Potency [1]: inactive | Potency [2]: inactive | Potency (Papain (Carica papaya)): inactive | Potency [3]: inactive | Potency [4]: inactive

Nc1ccn([C@H]2CC[C@@H](CO)O2)c(=O)n1
Potency [1]: inactive | Potency [2]: inactive | Potency (Papain (Carica papaya)): inactive

CN1CCC(=C2c3ccccc3CC(=O)c3sccc32)CC1
Potency [1]: 1.38 µM (active) | Potency [2]: inactive | Potency (Papain (Carica papaya)): inactive | Potency [3]: inactive

C[C@H]1c2cccc(O)c2C(O)=C2C(=O)[C@]3(O)C(O)=C(C(N)=O)C(=O)[C@@H](N(C)C)[C@@H]3[C@@H](O)[C@@H]21
Potency [1]: inactive | Potency [2]: inactive | Potency (Papain (Carica papaya)): 22.4 µM (active) | Potency [3]: 23.5 µM (active) | Potency [4]: 9.34 µM (active)

CC1(CN2CCC(n3c(=O)[nH]c4ccccc43)CC2)OCc2ccccc2-n2cccc21 (stereo not drawn)
Potency [1]: 1.38 µM (active) | Potency [2]: 9.77 µM (active)

CCC1(C)CC(=O)NC1=O (stereo not drawn)
Potency [1]: inactive | Potency [2]: inactive | Potency (Papain (Carica papaya)): inactive | outcome [5]: inactive | Potency [3]: inactive | Potency [4]: inactive

CCOC(=O)c1ncn2c1CN(C)C(=O)c1cc(F)ccc1-2
Potency [1]: inactive | Potency [2]: inactive and 13.5 µM (active) | Potency (Papain (Carica papaya)): inactive | Potency [3]: inactive | Potency [4]: inactive

CS(=O)(=O)Nc1ccc([N+](=O)[O-])cc1Oc1ccccc1
Potency [1]: inactive | Potency [2]: 13.8 µM (active) | Potency (Papain (Carica papaya)): inactive | Potency [3]: inactive | Potency [4]: inactive

NCCCCCC(=O)O
Potency [1]: inactive | Potency [2]: inactive | Potency (Papain (Carica papaya)): inactive | Potency [3]: inactive | Potency [4]: inactive

CC[N+](CC)(CC)CCOc1cccc(OCC[N+](CC)(CC)CC)c1OCC[N+](CC)(CC)CC
Potency [1]: inactive | Potency [2]: inactive | Potency (Papain (Carica papaya)): inactive | Potency [3]: inactive | Potency [4]: inactive

COc1cc2nc(N3CCN(C(=O)C4COc5ccccc5O4)CC3)nc(N)c2cc1OC (stereo not drawn)
Potency [1]: inactive | Potency [2]: inactive | Potency (Papain (Carica papaya)): 25.1 µM (active)

CN(C)CCC=C1c2ccccc2C=Cc2ccccc21
Potency [1]: 3.89 µM (active) and 8.49 µM (active) | Potency [2]: inactive | Potency (Papain (Carica papaya)): inactive | outcome [5]: inactive | Potency [3]: 20.9 µM (active) | Potency [4]: 23.5 µM (active)

CN1CCC(=C2c3ccccc3C=Cc3ccccc32)CC1
Potency [1]: 2.19 µM (active) | Potency [2]: inactive | Potency (Papain (Carica papaya)): inactive | Potency [3]: 23.5 µM (active) | Potency [4]: 18.6 µM (active)

Clc1ccc2nsnc2c1NC1=NCCN1
Potency [1]: 17.4 µM (active) | Potency [2]: inactive | Potency (Papain (Carica papaya)): inactive | Potency [3]: inactive | Potency [4]: inactive

CCC1(c2ccccc2)C(=O)NCNC1=O
Potency [1]: inactive | Potency [2]: inactive | Potency (Papain (Carica papaya)): inactive | Potency [3]: inactive | Potency [4]: inactive

— PubChem BioAssay (NCATS)
